Measured values from ChEMBL document CHEMBL3988442, “University of Dundee, Small-Polar-MMV Screening Library” (2021).
The whole screen tested about 38,000 compounds, of which about 1,200 (3.2%) showed an effect of 50% or more. The median lay at about -58%. For the sample, strong results were picked, then their nearest neighbours and some compounds at random.

tested on: Plasmodium falciparum; test: Calibr Malaria Delayed Death Assay SOP; assay type: functional, organism-based; set-up: scale not given: in the data most compounds retested in dose-response had high values; conditions: concentration 4.99e-06 (unit not given; other assays of the set use mol/L)

Compound | Percent Effect [%]
CN1C(Cn2cccn2)C[C@@H]2CN(Cc3ccccn3)CC[C@@H]21.O=C(O)C(F)(F)F.O=C(O)C(F)(F)F.O=C(O)C(F)(F)F.O=C(O)C(F)(F)F (some centres undefined) | 41.52
CS(=O)(=O)NCc1nnc2n1CCN(Cc1cccnc1)C2 | -124.8
Cc1ccc(NC(=O)CN2CCOCC2)c(F)c1 | -28.6
COCCN(C)C(=O)NCCc1coc(-c2ccc(C)cc2)n1 | -79.36
O=C(C1CCOCC1)N1CCC2(CC1)CN(c1ccsc1)C(=O)CO2 | -132.3
Cc1ccc(C(C(=O)O)N(C)CCN2CCOCC2)c(F)c1 (centres undefined) | -35.14
CN(Cc1noc2c1CCCC2)C(=O)Nc1cncc(F)c1 | -40.24
O=C(C1CCOCC1)N1CCC2(CCN(Cc3nccs3)CC2)CC1.O=C(O)C(F)(F)F | -69.08
O=S1(=O)[C@@H](c2ccccc2)[C@H](CO)CN1c1ccccc1 | -141.9
CC(CN1CCOC1=O)NC(=O)c1cccc2cc[nH]c12 (centres undefined) | -144.8
Cc1ccccc1-n1cc(CNc2ncnc3c2CCNCC3)cn1 | 25.52
CCS(=O)(=O)N1CCC2(CN(C(=O)c3cn(C)cn3)C2)C1 | -95.83
O=C(c1csc(C2CC2)n1)N1CCCCC1Cn1cccn1 (centres undefined) | -84.46
CC(C)(C)c1oc(C(N)=O)cc1CN1CCCCC(N)C1 (centres undefined) | 3.928
I.c1ccc(OCCNC2=NCCCN2)cc1 | 17.05
Cc1csc(N2CCCN(C(=O)Cc3ccc(C)s3)CC2)n1 | -98.4
N#CCCN(Cc1ccco1)C(=O)CN1CCCC1c1cccs1 (centres undefined) | 2.269
COc1ccc(C2CCCCCN2S(N)(=O)=O)cc1 (centres undefined) | -81.61
c1cncc(N2CCOC3(CCCN(c4nncs4)C3)C2)c1 (centres undefined) | -13.46
CC(NCCCc1cnn(C)c1)c1ccc(Cl)s1 (centres undefined) | 14.15
Cc1cccc(CNC(CN2CCN(C)CC2)c2ccccc2)c1 (centres undefined) | 83.13
OCCN1CCN(Cc2cc(Cl)cc3cccnc23)CC1 | -35.44
CCN1CCC2(CC1)CC(Nc1ncccn1)CO2 (centres undefined) | -15.58
Cc1ccc2nc(C3CCCN3C(=O)c3cc(=O)[nH]c(=O)[nH]3)[nH]c2c1 (centres undefined) | -24.73
c1ccc(CN2CCC3(COCc4cnc(NCC5CC5)nc43)C2)cc1 (centres undefined) | 50.22
CCCn1ncc(-c2ccnc(NC3CC(C)(C)NC(C)(C)C3)n2)c1C | 66.75

Compound | Percent Effect [%]
Cn1cc(CN2CCCC3(COCCN(c4cccnc4)C3)C2)cn1.O=C(O)C(F)(F)F.O=C(O)C(F)(F)F (centres undefined) | -73.12
O=C1CC(c2ccncc2)C2(CCN(Cc3cccnc3)CC2)N1 (centres undefined) | -62.4
CCCC(O)CN1CCC(=O)N(CC)Cc2cc3c(cc21)OCO3 (centres undefined) | -23.81
CCn1nc(C)c2nc(C(C)C)nc(N3CCC(O)CC3)c21 | -68.6
CN1CCCC1CCn1ccnc1-c1nc2ccccc2[nH]1 (centres undefined) | 72.06
CCn1nccc1CNc1nc(N)nc2c1nc(C)n2C | -33.19
Cc1ccc2nc(CN3CCCCC3CCn3cccn3)cn2c1 (centres undefined) | -67.34
Cc1nc(CN2CCCC2Cn2ccnc2C(C)C)nc2ccccc12 (centres undefined) | 77.09
Cc1ccc(CN(CCCO)Cc2nc3ccccc3[nH]2)s1 | -85.6
CCCn1cc(CNCC(c2ccc(C)s2)N2CCOCC2)cn1 (centres undefined) | 54.23
O=c1cc2c(nn1CN1CCSCC1)CCC2 | -0.0745
Cn1cc(C2COC3(CCN(C(=O)c4ccccn4)CC3)C2)cn1.O=C(O)C(F)(F)F (centres undefined) | -70.09
CCSc1cc(C(=O)NCCC(=O)N(C)C)ccn1 | -118.1
CN1CCN(C[C@@H]2OC[C@H]3CN(Cc4cccc(F)c4)CC[C@H]32)CC1.O=C(O)C(F)(F)F.O=C(O)C(F)(F)F.O=C(O)C(F)(F)F | 17.46
Cn1ccnc1CN1CCCN(C(=O)c2ccc3cc[nH]c3c2)CC1 | -18.34
CCNc1ccnc(CN2CCCC2C(=O)Nc2nccs2)c1 (centres undefined) | 94.9
CCn1c(CN(C)Cc2cnc(C)s2)nc2cc(F)ccc21 | -16.92
CCn1cc(C2=CCN(CCCOc3ccccc3)CC2)cn1 | 81.92
Cc1ccc(C(CNCc2ncc[nH]2)N2CCOCC2)s1 (centres undefined) | 32.72
C=Cn1ncc(CN2C[C@@H]3C[C@@H](O)CN3C[C@H]2Cc2ccccc2)c1C | 32.93
CC1c2ncc(COc3cccnc3)n2CCN1C(=O)C1=CCCCC1.O=C(O)C(F)(F)F (centres undefined) | -13.51
O=C(NCC1CC1)c1nnc2ccc(Cl)cc2n1 | 9.063
CSCCN1C(=O)CC(C)(c2ccc(Br)cc2)C1=O (centres undefined) | -78.64
CN1CCC2(C=C(C(=O)N(C)C)c3ccccc32)CC1 | 59.58
COc1ccc(Cl)cc1NC(=O)N1CCc2nc(NC(C)=O)sc2C1 | -92.85
CCc1nnc(CN2CCN(c3cccc(OC)c3)C(=O)C2)o1 | -165.5

Compound | Percent Effect [%]
O=C(O)C(F)(F)F.O=C1CCCN1Cc1nnc2n1CCN(Cc1ccoc1)CC2 | -13.9
Cc1ccoc1C(=O)NC1CCN(Cc2ccccc2F)CC1 | -117.1
CN(C)CCN(C)C[C@@H]1CN(Cc2cccc(O)c2)C[C@@H]1CO | -40.55
CCN(CC)c1ccc(-c2ccc(C)c(S(N)(=O)=O)c2)nn1 | -97.64
NC(=O)CCC1CCCN(c2ccc3c(Cl)ccnc3c2F)C1 (centres undefined) | -15.33
CC(C(=O)N1CCc2sccc2C1)N1CCC(N2CCCC2)CC1 (centres undefined) | 51.04
O=C(NCc1cccs1)[C@@H]1CC[C@@H]2[C@@H](CCN2CC2CCC2)O1.O=C(O)C(F)(F)F | 20.57
O=C(Nc1ccccc1)[C@H]1C[C@@H]2CN(C(=O)Nc3ccccc3)C[C@H]1O2 | 18.72
CCCNC(=O)CCC(=O)n1nc(C)c2ccccc21 | -0.03666
COc1c(CNC2CCc3cc(Cl)ccc32)c(C)nn1C (centres undefined) | 17.62
Cc1cccc(CS(=O)(=O)NCc2nn(C)c3c2COCC3)c1 | -48
O=C(O)C(F)(F)F.O=C(O)C(F)(F)F.c1cncc(N2CCCC3(CCN(CCN4CCCC4)CC3)C2)c1 | 91.95
COc1ccc(NC2CCCN(Cc3cnc(N(C)C)s3)C2)cc1OC (centres undefined) | -57.98
Cn1nc(C(=O)NC2(c3ccc(Cl)cc3)CCCC2)ccc1=O | 37.39
CS(=O)(=O)N1CCC(CNC(=O)C2CCC2)CC1 | -20.15
CC(C)COC[C@H]1CC[C@H]2[C@H](CCN2C(=O)c2ccncc2F)O1.O=C(O)C(F)(F)F | -129.5
Clc1snnc1CN1CCCC1Cn1cncn1 (centres undefined) | -22.89
CN1CCC(N(C)C[C@H]2CC[C@@H](Cc3cccc(CO)c3)O2)CC1 | -136
COc1ccc(C[C@H]2CN(C(=O)c3cscn3)CC[C@@H]2OC)cc1 | -91.5
CCOC(=O)CC1(Nc2nc(C)nc3c2cnn3C)CCCCC1 | -28.38
Cc1cc(C(=O)NCc2cccnc2N2CCc3ccccc3C2)[nH]n1 | -34.77
Fc1cccnc1N1CCCC(c2nccs2)C1 (centres undefined) | -23.64
Cn1nnc2c1C(COCC1CC1)CN(C(=O)Cc1cccs1)C2 (centres undefined) | -35.42
CN(CC1CC1)C(=O)CN(Cc1cccc(O)c1)C1CCC(O)CC1 (centres undefined) | -102.5
C[C@@H]1CN(S(=O)(=O)c2ccc(F)cc2Cl)C[C@]1(C)O | -40.08
N#Cc1cccc(CN2CC[C@@H]3CO[C@@H](CN4CCCC4)[C@@H]3C2)c1.O=C(O)C(F)(F)F.O=C(O)C(F)(F)F | 9.568

Compound | Percent Effect [%]
Cc1nn(CCCNC(=O)C2CCN(S(C)(=O)=O)CC2)cc1Cl | -83.52
CCN(C(=O)CN1CCCC1Cc1ccccc1)c1ccccc1 (centres undefined) | 59.02
COc1ccccc1C(=O)Nc1c(F)c(C(=O)NCCC(C)C)nn1C | -92.84
Cc1ccc(S(=O)(=O)NCC2CNCCOC2)cc1Cl (centres undefined) | 47.92
CO[C@@H]1CCN(c2ncc(F)cn2)[C@@H]2CN(Cc3cccnc3)C[C@@H]21.O=C(O)C(F)(F)F.O=C(O)C(F)(F)F.O=C(O)C(F)(F)F | -59.6
COC(=O)c1ccc(N2CCN(CC(=O)NC(N)=O)C(C)C2)cc1 (centres undefined) | -25.15
CCOc1cccc(CNC(C)c2ccc(-n3ccnc3)cc2)c1O (centres undefined) | 74.87
COc1cc(C(=O)N(Cc2ccco2)C2CC2)cc(OC)c1OC | -36.86
Cc1cc(C(=O)N2CCC3(C2)CN(c2ccsc2)C(=O)CN3C)[nH]n1.O=C(O)C(F)(F)F (centres undefined) | -16.33
CN(Cc1ccco1)[C@@H]1CN(Cc2ccc(F)cc2)[C@@H]2CCCO[C@H]12.O=C(O)C(F)(F)F.O=C(O)C(F)(F)F | 54.29
CNC(=O)N1CCC2(CC1)c1ncc(-c3cccc(F)c3)n1CCN2C.O=C(O)C(F)(F)F | -80.59
COc1ccc(C[C@H]2CN(Cc3ccoc3)CC[C@H]2OC)cc1.O=C(O)C(F)(F)F | 74.09
Cc1cnc(NC(=O)CSC2CCc3ccccc3NC2=O)s1 (centres undefined) | -9.765
O=C(c1cscn1)N1CCc2ncc(CN3CCOCC3)n2CC1 | -41.39
COc1nccnc1-c1cc(NC2CCNCC2)nc2[nH]ccc12 | -131.1
O=C(NCC1CC1)c1cc2c(s1)CCN2c1ncccn1 | -131.9
Cc1ccc(-n2cnnn2)cc1NCC(=O)Nc1cc(F)ccc1F | 71.46
Cc1nc(Oc2ccccc2F)sc1C(=O)O | -115.2
COc1ccsc1C(=O)NCCN1CCOCC1 | -115.8
COc1cc(-c2cc(NC3CCCC3)nc3[nH]ccc23)nc(N)n1 | 62.87
Cc1cc(C(N)=O)c(N2C[C@@H](C)[C@@](C)(O)C2)nc1C | -47.89
N#Cc1cccc(CNC(=O)Nc2cccnc2N2CCCC2)c1 | -57.4
Fc1ccc(C2(CNC3=NCCCN3)CCC2)cc1.I | -5.202
Cc1nc(CN2CCC3(CCCN(Cc4ccncc4)C3)C2=O)cs1.O=C(O)C(F)(F)F.O=C(O)C(F)(F)F.O=C(O)C(F)(F)F (centres undefined) | -86.96
COc1ccc(C2CCN(Cc3cscn3)CC2)cc1 | -93.29
Cc1n[nH]cc1CNC1CCN(c2ccc(F)cc2)CC1.Cl | -38.43
